Data on 98 compounds can be found in PubChem BioAssay AID2018 (Sanford-Burnham Center for Chemical Genomics, 2009).

Out of some 1,200 compounds screened, about 600 (50%) were called active. So high a share suggests a set chosen from earlier hits. The list shows a part of the results. Entries with a potency or affinity are not part of this list. A number with no mark means an inactive call. Cut-off read from the data, not from the text of the source: active = inhibition above about 42%; inactive = the rest.

The target of this test is SUMO-conjugating enzyme UBC9 (Homo sapiens) (UniProt P63279). Nature of the test: blockers of UBC9-mediated SUMO conjugation – biochemical, AlphaScreen, SUMOylation inhibitor project, confirmation (AID 2018). The note with it: AlphaScreen in vitro SUMOylation assay; at 35 µM; stronger effect = higher value.
Sequence of SUMO-conjugating enzyme UBC9 (Homo sapiens) (P63279 whole entry, looked up): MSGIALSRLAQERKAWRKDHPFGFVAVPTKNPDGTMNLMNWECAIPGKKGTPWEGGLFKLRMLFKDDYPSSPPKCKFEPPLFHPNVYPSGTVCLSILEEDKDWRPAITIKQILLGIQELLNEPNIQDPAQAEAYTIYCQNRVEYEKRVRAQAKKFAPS
Turning to `COc1ccc(NC(=S)Nc2cccc3ccccc23)cc1OC`, the inhibition is 10.7%.
Take `O=C(Nc1cccc2ccccc12)N1CCc2ccccc2C1`: the inhibition was 13.1%.
For `Oc1ccc2ccccc2c1C=NCc1ccccc1`, the inhibition is 38.6%.
As to `CCOc1ccc(C(Nc2cccnc2)c2cc(Cl)c3cccnc3c2O)cc1` (stereo not drawn), the inhibition was -212%.
For `O=C1CC(CC(=O)N/N=C/c2ccccc2[N+](=O)[O-])=NN1` the value was 26.8%.
Consider `COCCNC(=O)c1c(N)n(CCCn2ccnc2)c2nc3ccccc3nc12`, for which the inhibition was 5.2%.
In the case of `Cn1cc2ccc(N)cc2n1`, the inhibition is -18.5%.
The figure for `O=C(Cn1nnc2ccccc21)NCc1ccccc1` is 4.8%.
For `Cc1[nH][nH]c(=O)c1C(c1ccc(-c2ccc(Cl)c(Cl)c2)o1)c1c(C)[nH][nH]c1=O` the value was 45.9% (active); for `COc1ccc(-c2cc(=O)[nH][nH]2)cc1`, 27.6%.
For `O=C(Nc1ccccc1)c1ccccc1CCc1ccccc1` the value was -9.6%.
Take `O=C(Cc1cc(=O)[nH][nH]1)N/N=C/c1cccc2ccccc12`: the inhibition is 47.2% (active).
The figure for `O=C(O)c1ccc(C(=O)Nc2cccc3ccccc23)c(C(=O)O)c1` is 12.5%; for `COc1ccc(CC2=C(O)c3ccccc3C(=O)C2=O)cc1` it is 19.6%; for `O=C1C=C(O)CC(c2ccco2)C1` (stereo not drawn) it is 47.7% (active).
For the compound `COc1ccc(S(=O)(=O)C(C#N)c2nc3ccccc3nc2N2CCC(C)CC2)cc1` (stereo not drawn), the inhibition is 15.7%.
The figure for `COc1cccc(CNc2cccc3cccnc23)c1O` is 43.5% (active); for `O=C(O)CN1C(=O)/C(=C\c2cc([N+](=O)[O-])ccc2OCc2ccccc2Cl)SC1=S` it is 63% (active); for `O=C(CSc1ncccn1)NCc1ccc2c(c1)OCO2` it is -9.4%.
Regarding `c1ccc(Nc2ccccc2Nc2ccccn2)nc1`, the inhibition was -1.2%.
Turning to `S=c1[nH]nc(-c2cc(-c3ccco3)[nH]n2)n1-c1cccc2ccccc12`, the inhibition was 46.9% (active).
For the compound `O=C(/C=C\c1ccco1)c1ccc(NC(=O)c2ccco2)cc1`, the inhibition is 56.4% (active).
The figure for `Nc1nc(-c2ccco2)c(-c2ccco2)s1` is 55.9% (active); for `COc1ccc(Br)cc1C1CC(=O)N2CN(Cc3ccccc3)CSC2=C1C#N` (stereo not drawn) it is 29.1%; for `Cc1cc(C)c(S(=O)(=O)NCC23C=CC(O2)C2C(=O)N(c4ccccc4)C(=O)C23)c(C)c1` (stereo not drawn) it is -6.4%.
The figure for `Cn1c(=O)cc(C(=O)N/N=C/c2ccc(Cl)cc2)[nH]c1=O` is -20.2%; for `Cc1ccc(N=C2NC(=O)/C(=C\c3ccco3)S2)cc1` it is 44.4% (active); for `Cc1[nH][nH]c(=O)c1C(c1c(C)[nH][nH]c1=O)c1cn(Cc2cccc3ccccc23)c2ccccc12` it is 32.5%.
The figure for `Cc1ccc(C(=O)c2c3ccc(N)cc3nn2CCC(N)=O)cc1` is 38.2%; for `COc1cc2c(C#N)c(N3CCCCC3)nc(N)c2c(N)n1` it is 47.6% (active).
Take `COC(=O)c1c(C)oc(C)c1S(=O)(=O)NC(C)(C)C`: the inhibition is 15%.
Regarding `CC(=O)c1cccc(NC(=S)Nc2cccc3ccccc23)c1`, the inhibition was -7.4%.
The figure for `Cc1onc(-c2ccccc2Cl)c1C(=O)NCc1ccco1` is 32.5%.
For `CNc1nnc(-c2cc3ccccc3oc2=O)s1`, the inhibition was 28.9%.
Consider `CC(=O)C1=C(O)C=C(c2ccco2)CC1c1ccco1` (stereo not drawn), for which the inhibition is 28.1%.
The figure for `CCN1C(=O)N(CC)c2cccc3cccc1c23` is 10.6%; for `O=C(NCCc1csc(-c2ccccc2)n1)c1c(F)cccc1Cl` it is -8.6%.
As for `CCOC(=O)C1=C(N)n2c(s/c(=C/c3ccco3)c2=O)=C(C(=O)OC)C1c1ccco1` (stereo not drawn), the inhibition was 34%.
For `CC(=O)Oc1ccc2cc(-c3nc4ccccc4n3C)c(=O)oc2c1` the value was -26.3%; for `CCOC(=O)N1CCN(C(=O)c2cccn3c(=O)c4cc(Br)ccc4nc23)CC1`, 4.2%; for `CC(C)(C)C(=O)NC(Nc1cccc2cccnc12)C(Cl)(Cl)Cl` (stereo not drawn), 7.9%.
For `CC1CCCCC1NC(=O)c1cc2c(=O)n3ccccc3nc2n1C` (stereo not drawn) the value was -8.7%.
Regarding `Cc1ccc(-c2nn(-c3ccccc3)cc2/C=C2\SC(=S)N(CCCCCC(=O)O)C2=O)o1`, the inhibition is 74.8% (active).
For `CC(C)CC(=O)Nc1ccc2oc(-c3cccnc3)nc2c1` the value was 16.9%; for `CCOc1ccc(NC(=S)Nc2ccc3nsnc3c2)cc1`, 101% (active).
For `Cc1ccc(S(=O)(=O)c2cc3c(=O)n4ccccc4nc3n(Cc3ccco3)c2=N)cc1C` the value was 45.2% (active); for `O=C(NCc1ccccc1)Nc1cccn(Cc2ccccc2Cl)c1=O`, 20.8%; for `Cc1ccc(NC(=O)Nc2cccn(Cc3c(F)cccc3Cl)c2=O)cc1`, 14.6%.
Take `Fc1cccc(-n2c(-c3cccs3)nc3nc4ccccc4nc32)c1`: the inhibition was 8.7%.
`CCOc1ccc(N2CC(C(=O)NCc3ccc(F)cc3)CC2=O)cc1` (stereo not drawn): the inhibition is 6.3%.
For `CC(C)c1onc(C(=O)N2CCC(C(N)=O)CC2)c1[N+](=O)[O-]` the value was -13.8%.
As to `O=C1/C(=C/c2ccco2)Oc2c1ccc(O)c2CN1CCCCC1`, the inhibition was 9.4%.
Take `CCOc1ccc(N2C(=O)c3ccc(C(=O)OCC(=O)N(CC)C4CCS(=O)(=O)C4)cc3C2=O)cc1` (stereo not drawn): the inhibition was 42.4% (active).
The figure for `N#CC1=C(N)N2C(=C(C#N)C1c1ccc(Br)cc1)Nc1ccccc12` (stereo not drawn) is 20.4%; for `CSc1nnc(SCc2nc3sc(C(=O)O)c(C)c3c(=O)[nH]2)s1` it is 89.8% (active); for `CN(c1ccccc1)c1cc(=O)[nH]c(=O)[nH]1` it is 11.4%.
The figure for `COc1ccc(S(=O)(=O)/N=C2/NC(=O)/C(=C\c3ccco3)S2)cc1` is 40.6%; for `O=[N+]([O-])c1ccc(Cl)c(C2Nc3cccc4cccc(c34)N2)c1` it is 30.6%.
In the case of `N#Cc1c(N2CCN(c3ccc(F)cc3)CC2)nc(N)c2c(N)nc3c(c12)CC(=O)N3C1CC1`, the inhibition was 37.6%.
For `N#Cc1ccsc1NC(=O)CN1CCN(c2ccc(O)cc2)CC1` the value was 5.7%; for `CCc1cccc(NC(=S)Nc2cccc3ccccc23)c1`, 15%.
Consider `O=[N+]([O-])c1ccc(C=Nc2cccc3ccccc23)s1`, for which the inhibition is 82.6% (active).
`Cc1c(Br)c(O)c(Br)c2sc(=O)oc12`: the inhibition was 49.6% (active).
The figure for `O=c1oc2ccccc2c(Nc2cccc3cccnc23)c1[N+](=O)[O-]` is 7.5%; for `COc1ccc(C2C3=C(CCCC3=O)Nc3c(-c4ccccc4)c(C)nn32)cc1` (stereo not drawn) it is 4.2%.
For `Cc1oc2c(c1C(=O)N1CCC(C)CC1)C(=O)c1ccccc1C2=O` the value was 29.2%; for `O=c1cc2c(=O)oc3cc(O)c(O)oc3c2c(O)c1O`, 89.8% (active); for `COc1ccc(C(N)c2nccc3cc(OC)c(OC)cc23)cc1OC` (stereo not drawn), 22.1%.
The figure for `N#Cc1c(N(CCO)CCO)nc(N)c2c(N)nc3c(c12)CC(=O)N3CC1CCCO1` (stereo not drawn) is 26%.
On to `O=c1c(-c2c(O)cc(O)c3c(=O)cc(-c4ccc(O)cc4)oc23)c(-c2ccc(O)cc2)oc2cc(O)cc(O)c12`, for which the inhibition was 99.8% (active).
The figure for `Fc1ccc(NC(=S)Nc2cccc3ccccc23)cc1` is -2.8%; for `Cc1ccc(Sc2cc(NCCCO)c([N+](=O)[O-])c3nonc23)cc1` it is 35.8%.
For `COCCn1c(N)c(C#N)c2nc3ccccc3nc21` the value was 29.5%; for `O=[N+]([O-])c1ccc(C2Nc3cccc4cccc(c34)N2)cc1`, 49.3% (active).
Regarding `N#C/C(=C/c1ccc(-c2ccccc2)o1)c1nc(-c2cccs2)cs1`, the inhibition is -4.5%.
The figure for `CN(C)c1cccc2cccc(N(C)C)c12` is 3.1%; for `CCC(=O)N1CCc2cc(S(=O)(=O)NC(C(=O)NCc3ccc(C)cc3)C(C)C)ccc21` (stereo not drawn) it is 37.4%.
The figure for `Cc1cc2c(N)cccc2nn1` is 101% (active).
In the case of `O=C(NC1(O)C(=O)c2ccccc2C1=O)c1c(Cl)cccc1Cl`, the inhibition is 101% (active).
As for `CC1=NN(c2ccc(C)cc2C)C(=O)C1C(c1cccc(O)c1)C1C(=O)N(c2ccc(C)cc2C)N=C1C` (stereo not drawn), the inhibition is 81.1% (active).
For `C=CCn1c(N)c(C(=O)NCC2CCCO2)c2nc3ccccc3nc21` (stereo not drawn) the value was -9.9%.
Regarding `Cc1ccc(-n2c(-c3cc(-c4ccco4)[nH]n3)n[nH]c2=S)c(Br)c1`, the inhibition was 57% (active).
Turning to `O=C(CCc1ccccc1)NNc1cc(N2CCCCC2)nc(N2CCCCC2)n1`, the inhibition was 50% (active).
For `Cc1cccn2c(=O)c3cc(S(=O)(=O)c4ccccc4)c(=N)n(Cc4ccco4)c3nc12` the value was 27.5%; for `COc1cccc(NC(=S)Nc2cccc3ccccc23)c1`, 30.7%; for `CCOC(=O)N1CCN(C(=O)c2cccn3c(=O)c4cc(Cl)ccc4nc23)CC1`, 11%.
With `COc1ccc2c(c1)CC/C(=C\Nc1ccc3c(c1)OCO3)C2=O`, the inhibition is 97.5% (active).
Consider `COc1ccc2c(c1)-c1nc(/N=C/c3ccc(O)cc3)sc1CC2`, for which the inhibition is 30.9%.
The figure for `N#CC1=C(N)Oc2n[nH]c(-c3cccs3)c2C1c1ccoc1` (stereo not drawn) is 24.4%; for `Cc1cc(/C=C2\SC(=S)NC2=O)c(C)[nH]1` it is 65.4% (active).
For `Cc1ccc(O)c(CNc2cccc3cccnc23)c1` the value was 49.6% (active); for `O=c1c2cc(N3CCOCC3)ccc2[nH]c(=S)n1Cc1ccccn1`, 2.9%; for `O=C1CC(c2ccco2)CC(O)=C1C=Nc1cc(Cl)ccc1O` (stereo not drawn), 54.5% (active).
For the compound `O=C1CC(c2ccco2)CC(O)=C1C=NCC1NCCc2ccccc21` (stereo not drawn), the inhibition is 18.6%.
Consider `COc1ccc2c(c1)CC/C(=C\C=C\c1ccccc1)C2=O`, for which the inhibition was 31.7%.
For `COCCn1c(N)c(C(=O)NCc2cccs2)c2nc3ccccc3nc21` the value was -23.2%; for `Cc1nnc(Sc2cc(NCCCO)c([N+](=O)[O-])c3nonc23)s1`, 21.7%; for `COc1ccc(C2=NN(C(=O)c3cccs3)C(c3ccccc3O)C2)cc1` (stereo not drawn), 27.7%.
